# The source made the active and inactive calls. Calls come from the whole dose curve; as a rule, active = well fitted curve in the direction sought with a large enough effect; inconclusive = small, poorly fitted or top-dose-only effect, or another doubt; inactive = no such curve, though single readings can be large or run the other way.
# Molecular target: Hexokinase-4 (Homo sapiens) + Glucokinase regulatory protein (Homo sapiens) (UniProt P35557+Q14397)
# Experiment: qHTS assay for inhibitors of recombinant human GCK-GKRP interaction: Diaphorase-coupled assay (AID 743205)
# Conditions: G6PDH/diaphorase resorufin fluorescence; series mostly up to 57.5 µM
# Text: Glucokinase (GCK) is a glucose sensor in hepatocytes and pancreatic beta-cells. Hepatic GCK is regulated by glucokinase regulatory protein (GKRP), which is predominantly localized to the liver. GKRP binds to GCK inhibiting its activity in the fasting state while in the presence of glucose the GKRP is displaced. There is an additional layer of regulation by fructose 1-phosphate and fructose 6-phosphate, which inhibit and enhance the GCK-GKRP interaction, respectively. GCK plays a role in glucose homeostasis and there is an interest in the development of strategies to activate GCK to lower blood glucose levels in type 2 diabetes. To date the majority of effort has focused on direct activation of GCK and the assays developed herein look to activate GCK by inhibiting its binding to GKRP. A compound that inhibits the interaction of GCK with GKRP could be important for the treatment of diabetes and can also be used as a tool compound to further elucidate GCK-GKRP biology. To that end, we have developed a sensitive HTS biochemical assay where in GCK activity is coupled to G6PDH and Diaphorase to interrogate the GCK-GKRP interaction. This assay was screened against a small compound library to look for modulators of activity.
# 2 uL of substrate (columns 1-48) are dispensed into Greiner, black solid-bottom 1536-well assay plates. Compounds (23 nL) are then transferred via Kalypsys pin tool equipped with 1536-pin array (10 nL slotted pins, V&P Scientific, San Diego, CA). The library compounds are in columns 5-48 and columns 1-4 serve as controls with DMSO in columns 1 and 3 and 26 mM 1:1.5 fold serial of gluckokinase activator (GKA-EMD) in column 2 and 26 mM of the glucokinase activator (GKA-EMD) in column 4. Following addition of compound and a 20 minute incubation, 1 uL of enzyme mix (GST-GCK, FLAG-GKRP and diaphorase) is added to columns 1, 2, 4-48 and 1 uL of no enzyme mix (FLAG-GKRP and diaphorase) is added to column 3 and the fluorescent product resorufin generated from resazurin was monitored on a Viewlux (PerkinElmer, Shelton, CT, USA) with excitation at 525 nm and emission at 590 nm in kinetic mode where the plate was read every minute for 30 minutes. The final concentration of reagents in the reaction are 25 mM Hepes pH 7.6, 25 mM KCl, 2 mM MgCl2, 1.4 mM 2-mercaptoethanol, 0.025% BSA, 0.01% Tween-20, 0.15 mM NADP+, 5 mM glucose, 0.4 mM ATP, 4 U/ml G6PDH, 0.1 mM resazurin, 10 nM GST-GCK, 10 nM FLAG-GKRP, diaphorase (0.1 mg/mL). Data are normalized to DMSO-treated control columns with (maximum signal) and without (minimum signal) enzyme.
# Chain of Hexokinase-4 (Homo sapiens) + Glucokinase regulatory protein (Homo sapiens) (P35557 whole entry, looked up): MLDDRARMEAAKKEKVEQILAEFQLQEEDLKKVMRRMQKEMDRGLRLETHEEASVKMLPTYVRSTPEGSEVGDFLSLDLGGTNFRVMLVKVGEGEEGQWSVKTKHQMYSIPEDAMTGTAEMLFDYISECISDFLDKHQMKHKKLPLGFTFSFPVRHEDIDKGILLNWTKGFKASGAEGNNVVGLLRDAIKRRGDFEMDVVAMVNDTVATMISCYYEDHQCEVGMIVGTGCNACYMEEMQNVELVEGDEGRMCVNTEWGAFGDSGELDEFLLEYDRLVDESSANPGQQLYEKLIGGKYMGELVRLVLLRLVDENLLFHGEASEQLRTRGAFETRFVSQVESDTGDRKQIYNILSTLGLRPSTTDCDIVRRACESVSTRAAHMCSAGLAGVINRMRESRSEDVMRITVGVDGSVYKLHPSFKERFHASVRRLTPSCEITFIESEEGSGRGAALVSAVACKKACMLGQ
# Chain of Hexokinase-4 (Homo sapiens) + Glucokinase regulatory protein (Homo sapiens) (Q14397 whole entry, looked up): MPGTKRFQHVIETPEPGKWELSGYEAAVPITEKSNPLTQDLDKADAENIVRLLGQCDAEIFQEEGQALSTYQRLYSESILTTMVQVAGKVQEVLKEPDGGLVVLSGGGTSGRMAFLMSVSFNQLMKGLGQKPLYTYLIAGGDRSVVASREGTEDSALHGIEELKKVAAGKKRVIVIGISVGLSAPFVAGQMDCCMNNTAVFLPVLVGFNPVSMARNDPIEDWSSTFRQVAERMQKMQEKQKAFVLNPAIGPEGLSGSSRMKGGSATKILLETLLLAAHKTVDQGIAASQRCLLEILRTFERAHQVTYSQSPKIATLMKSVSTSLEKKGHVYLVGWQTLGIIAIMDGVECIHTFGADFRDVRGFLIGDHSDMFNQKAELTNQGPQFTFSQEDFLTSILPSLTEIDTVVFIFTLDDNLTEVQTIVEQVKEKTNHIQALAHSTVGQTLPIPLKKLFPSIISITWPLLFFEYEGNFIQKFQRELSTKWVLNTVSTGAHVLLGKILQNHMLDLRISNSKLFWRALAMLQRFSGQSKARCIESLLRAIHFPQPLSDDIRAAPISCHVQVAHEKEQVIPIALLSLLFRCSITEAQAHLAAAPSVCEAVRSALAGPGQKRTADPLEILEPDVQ
row,SMILES,outcome
1,Clc1ccc2c(c1)N=C(N1CCNCC1)c1ccccc1N2,inactive
2,O=[N+]([O-])c1ccc(-c2nc(-c3ccc(F)cc3)c(-c3ccncc3)[nH]2)cc1,inactive
3,Nc1ncnc2n[nH]c(Nc3ccc(F)cc3)c12,inactive
4,COc1cccc2c1[C@@H]1CN(CCCCn3c(=O)[nH]c4c(sc5ncc(-c6ccccc6)nc54)c3=O)C[C@@H]1CO2,inactive
5,COc1ccccc1N1CCN(CCN2C(=O)CC3(CCCC3)CC2=O)CC1,inactive
6,NC(N)=NCCCCN=C(N)N,inactive
7,N[C@@H](Cn1ccc(=O)c(O)c1)C(=O)O,inactive
8,Cn1cnc2c(NCc3ccccc3)nc(NCCO)nc21,inactive
9,CC(C)N(CCC(=O)c1ccc2ccccc2c1)Cc1ccccc1,inactive
10,Brc1ccc([C@H]2CN3CCSC3=N2)cc1,inactive
11,CN(C)c1cc2c(Nc3ccc4c(cnn4Cc4ccccc4)c3)ncnc2cn1,inactive
12,CCN(CC)CCNC(=O)c1ccc(NS(C)(=O)=O)cc1,inactive
13,O=C1NC(=O)/C(=C/c2ccc3c(c2)OC(F)(F)O3)S1,inactive
14,COC(=O)C1=CO[C@@H](O)[C@@H]2C(CO)=CC[C@H]12,inactive
15,O=C1NC(c2cccc([N+](=O)[O-])c2)=CCN1c1ccccc1O,inactive
16,Cc1nn(-c2ccccc2)c(C)c1/C=N/N1CCN(Cc2ccccc2)CC1,inactive
17,C[N+](C)(C)CCO,inactive

# Source: PubChem BioAssay (NCATS)
